Screening data as filed in PubChem.
GLP-1R agonist – activates the human GLP-1 receptor; hit rate 0.007% among 380,000; P43220; Potency, µM (top dose mostly 45.6 µM), most hits filed as activators; HEK293 GLP-1R CRE-luciferase, luminescence, 4-6 h; cells express a hypersensitive GLP-1R form
GLP-1R inv ag – acts as inverse agonist at human GLP-1 receptor. HEK293 GLP-1R CRE-luciferase, luminescence, 24 h; GLP-1R form is constitutively active. Potency, µM (titrated, usually from 38.3 µM), usual class: inhibitors. hit rate 1.6% among 410,000. AID 624417; further: nearly all actives have a fitted effect of over 55% in size
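Seeding at 200 cells/uL, 12 h culture, 24 hr compound treatment, then luciferase reagent and a luminescence read; cells are HEK293 stably expressing a constitutively active GLP-1R plus cAMP-responsive luciferase.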
Pin1 inh – inhibitors of human Pin1 | Pin1 FP peptide displacement, HiFluor488, 10 min | Q13526 | AID 504891 | Potency, µM (highest dose often 115 µM), usual class: inhibitors | hit rate 0.009% among 390,000; active means well fitted inhibition curve with a large enough effect in the polarisation, with a control signal flat, not every such curve was filed as active; inconclusive means small, poorly fitted or top-dose-only effect, or effect the other way, or a change in a side signal; inactive means no such curve, though single readings can be large or run the other way; the % refers to the polarisation
Target sequence (Q13526 whole entry, looked up): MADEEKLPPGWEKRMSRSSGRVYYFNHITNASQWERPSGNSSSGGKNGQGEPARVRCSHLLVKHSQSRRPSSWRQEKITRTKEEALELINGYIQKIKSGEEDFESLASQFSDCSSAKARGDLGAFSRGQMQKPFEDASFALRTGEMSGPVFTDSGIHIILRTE
Tb PFK inh – T. brucei PFK enzyme inhibition. O15648. Potency, µM (titrated, usually from 57.5 µM), actives largely listed as inhibitors. hit rate 0.17% among 330,000. T. brucei PFK, ADP-Glo luminescence. AID 485367; further: nearly all actives have a fitted effect of over 60% in size
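1.25 nM PFK with 0.5 mM F6P and 0.1 mM ATP in 0.1 M TEA pH 8.0, 5 mM MgCl2, incubated 45 min at room temperature; ADP measured by ADP-Glo luminescence; compounds titrated up to 57 uM.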
HEK293 tox – cytotoxicity in counter-screen for GLP-1R inverse agonists; HEK293 cAMP-luciferase reporter cells, luminescence, 24 h; Potency, µM (highest dose often 38.3 µM), hits mostly inhibitors; hit rate 0.13% among 410,000;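 further: loss of luciferase light is scored as toxicity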
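MLSMR compounds, 24 hr on cells at 37 deg C/5% CO2; luminescence after luciferase reagent (12 min RT). Inhibition counted as the undesired cytotoxic outcome.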
Tb PGK inh – inhibitors of T. brucei phosphoglycerate kinase | P07378 | PGK/GAPDH coupled, Kinase-Glo luminescence, 60 min | Potency, µM (highest dose often 57.5 µM), usual class: inhibitors | hit rate 0.043% among 380,000; further: nearly all actives have a fitted effect of over 60% in size
Target sequence (P07378 whole entry, looked up): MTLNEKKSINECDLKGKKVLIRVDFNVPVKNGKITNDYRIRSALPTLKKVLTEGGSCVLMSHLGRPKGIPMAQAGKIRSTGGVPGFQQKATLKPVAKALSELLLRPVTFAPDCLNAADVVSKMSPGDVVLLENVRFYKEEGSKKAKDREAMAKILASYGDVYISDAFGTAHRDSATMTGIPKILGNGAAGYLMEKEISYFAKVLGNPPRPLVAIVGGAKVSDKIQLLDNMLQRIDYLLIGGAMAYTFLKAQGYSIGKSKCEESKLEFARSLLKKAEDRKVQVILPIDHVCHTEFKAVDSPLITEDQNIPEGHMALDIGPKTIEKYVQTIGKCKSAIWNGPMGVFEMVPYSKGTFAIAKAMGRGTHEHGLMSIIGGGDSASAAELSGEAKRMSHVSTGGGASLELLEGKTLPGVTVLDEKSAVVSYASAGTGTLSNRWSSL
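Recombinant glycosomal PGK reaction used 1,3-bisphosphoglycerate generated in-well by GAPDH (100nM final) in 100mM TEA pH 7.6, 5mM MgCl2, 0.01% Tween-20. After 60 minutes at room temperature, ATP was read by Kinase-Glo Plus luminescence end-point.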
Numbers stand for hits; - = inactive; ? = inconclusive; . = no result shown; [ ] = remark or other dose. A selection: hits, their analogues and other compounds. The true share with any hit is near 1.8%. Unless noted, the call rests on the fitted dose curve; in most records, active means well fitted curve in the direction sought with a large enough effect; inconclusive means small, poorly fitted or top-dose-only effect, or another doubt; inactive means no such curve, though single readings can be large; an effect the other way counts as inactive or inconclusive.

SMILES | GLP-1R agonist | GLP-1R inv ag | Pin1 inh | Tb PFK inh | HEK293 tox | Tb PGK inh
Cc1cc2c(s1)c1cnn(Cc3c(C)cc(F)cc3C)c(=O)c1n2C | . | . | - | . | . | .
Cc1ccc2nc(SCC(=O)NC3CCCc4ccccc43)[nH]c2c1 (stereo not given) | - | 8.9µM | - | - | - | -
O=C(Nc1ccc2nc(SCC(=O)N3CCc4ccccc43)sc2c1)c1ccccc1 | . | - | - | . | - | -
Cc1cccc2cc(C#N)c(NCCNS(=O)(=O)c3ccccc3)nc12 | - | - | - | - | - | -
O=C(CSc1cc(Cl)ccc1Cl)NC1CCCc2ccccc21 (stereo not given) | - | ? | - | - | - | -
Cc1ccc(C2(c3noc(CN4CCC(c5ccncc5)CC4)n3)CCCC2)cc1 | ? | 4µM | - | - | - | -
Cc1ccccc1C(=O)Nc1nc(-c2nnn(-c3ccc(C(C)C)cc3)c2C)ns1 | . | - | - | . | - | -
O=C(COC(=O)c1ccc(Cl)cc1)NC(=O)NC1CCCC1 | - | - | - | - | - | -
Cc1ccc(NC(=O)C2CCCN(S(=O)(=O)c3ccc4c(c3)CCCC(=O)N4)C2)cc1N(C)C (stereo not given) | - | - | - | . | - | -
Cc1ccc(C)c(C(=O)Nc2cc(C)nn2-c2nc(C)cc(C)n2)c1 | - | ? | - | - | 1.78µM | -
CC1CN(Cc2ccccc2)C(=O)N(c2ccccc2)C1=O (stereo not given) | - | - | - | . | - | -
CC1(C)CC(NS(=O)(=O)c2ccc(F)cc2)CC(C)(C)N1 | - | - | - | - | - | -
CCOC(=O)C1=CN(Cc2ccco2)S(=O)(=O)N(C)C1c1ccc2ccccc2c1 (stereo not given) | - | 10µM | - | - | - | -
CCN(c1ncnc2c1c(-c1ccccc1)cn2-c1ccccc1)C1CCCCC1 | . | - | - | . | - | -
COc1ccc([N+](=O)[O-])cc1NC(=S)NC(NC(=O)Cc1ccc(OC)c(OC)c1)C(Cl)(Cl)Cl (stereo not given) | - | 4.5µM | - | -[0.46 µM] | ? | -
S=C1SCN(Cc2cccnc2)CN1Cc1cccnc1 | - | 3.16µM | - | - | ? | -
COc1ccc(N=Nc2cc(C)ccc2O)cc1 | - | - | - | - | - | -
Cc1nc(-c2ccccc2)sc1-c1ccc(SCC(=O)Nc2ccccc2)nn1 | . | - | - | . | - | -
O=C(O)CNc1cccc(-c2nn3c(=O)cc(N4CCNCC4)nc3s2)c1 | . | . | - | . | . | .
CCc1ccc(OCc2ccc(C(=O)O)o2)cc1 | - | 4µM | - | - | - | -
O=S(=O)(NCC(c1ccco1)N1CCCCC1)c1ccccc1C(F)(F)F (stereo not given) | - | 10µM | - | - | - | -
CCOC(=O)Cn1nc(-c2ccccc2)ccc1=O | - | - | - | - | - | -
CCN(CC)S(=O)(=O)c1ccc(NC(=O)NCc2noc3ccc(C)cc23)cc1 | . | 10µM | - | . | - | -
CC(C)CC(=O)NCC(c1ccc2c(c1)OCO2)N1CCN(c2ccccc2F)CC1 (stereo not given) | . | - | - | . | - | -
O=C(CN1CCN(c2ccc(Cl)cc2)CC1)Nc1ccc(F)c(F)c1 | - | 2.8µM | - | - | - | -
SMILES | GLP-1R agonist | GLP-1R inv ag | Pin1 inh | Tb PFK inh | HEK293 tox | Tb PGK inh
Cc1cc(SCC(=O)NCC(c2cccs2)N2CCOCC2)c(C)cc1Br (stereo not given) | - | 11.2µM | - | - | - | -
O=[S+]([O-])(c1ccc2c(c1)OCCO2)N1CCN([S+](=O)([O-])c2c(F)cc(O)cc2F)CC1 | . | . | - | . | . | .
C=C1CC2(OC1=O)c1ccccc1CCc1ccccc12 | - | ? | - | . | 10µM | -
COc1ccc(C(CNC(=O)COc2ccc(F)cc2Cl)N2CCCCC2)cc1 (stereo not given) | - | - | - | - | - | -
CC(C)Cc1nc2ccccc2n1CCc1ccccc1 | - | 12.6µM | - | - | ? | -
NC(=O)[C@@H]1CC2(CC(c3cccc(NC(=O)CC(c4ccccc4)c4ccccc4)c3)=NO2)CN1C(=O)COc1ccc(Cl)cc1 (stereo not given in full) | - | 11µM | - | - | - | -
O=C(O)c1ccc2c(c1)C(=O)N([C@H](Cc1ccc(-c3ccccc3)cc1)C(=O)O)C2=O | . | . | ? | - | . | .
COc1ccc(C(C)C)cc1S(=O)(=O)NCCc1c(C)[nH]c2c(Cl)cccc12 | . | ? | ? | . | - | .
CC(NC(=O)Nc1nnc(C(F)(F)F)s1)(C(F)(F)F)C(F)(F)F | - | 4.47µM | - | - | ? | -
COc1ccccc1NC(=O)CSc1nc2ccccc2cc1Cc1ccccc1 | - | 10µM | - | - | - | -[11.5 µM]
CC(C)OCCCNC(=O)C(=O)Nc1c2c(nn1-c1ccccc1)CS(=O)(=O)C2 | . | - | ? | . | - | -
O=C1c2ccsc2SCCN1Cc1c(F)cccc1Cl | - | 12.6µM | - | - | - | .
FC(F)(F)c1ccc(C2[C@H]3CN(Cc4cccnc4)[C@H](c4ccccc4)C34CC2(c2cccnc2)C4)cc1 (stereo not given in full) | - | 11.2µM | - | - | ? | -
Cc1cc2c(s1)c1cnn(Cc3ccc4ccccc4c3)c(=O)c1n2C | . | . | - | . | . | .
O=C(Nc1ccccc1)c1ccc(-n2nncc2-c2ccccc2)cc1 | . | . | - | . | . | .
O=C(CN1c2ccccc2Sc2ccccc21)N/N=C/c1ccc([N+](=O)[O-])cc1 | - | 12.6µM | - | - | - | -
COC(=O)CSc1ncnc2c1cnn2Cc1ccccc1 | - | - | - | - | - | -
CC[C@H](C)[C@@H](NC(=O)O[C@@H]1C(=O)c2cc(Br)ccc2O[C@H]1c1cccc(OC)c1)C(=O)OC | - | ? | - | - | - | -
CCOc1ccc(NC(=O)CN2CCN(c3ccc(F)cc3)CC2)cc1 | - | ? | - | - | - | -
Cc1cc2c(s1)c1cnn(Cc3cc(C(F)(F)F)cc(Cl)c3F)c(=O)c1n2C | . | . | - | . | . | .
O=C(c1ccccc1)c1ccccc1C(=O)c1ccccc1 | - | 8.91µM | - | - | - | -
Oc1ccc(Cc2ccccc2)c2cccnc12 | - | 6.3µM | - | . | - | -
COC(=O)c1ccc(C23CC4(C2)[C@H](CN(Cc2cccnc2)[C@@H]4c2ccccc2)C3c2ccc(C(F)(F)F)cc2)cc1 (stereo not given in full) | - | ? | - | - | - | -
